The text below walks through data of PubChem BioAssay AID720519 (National Center for Advancing Translational Sciences (NCATS), 2013).

What is called inhibition is the relative decrease from the control value, in per cent.

Records with an inconclusive call do not appear. Calls of active or inactive are those of the source. The call rests on the fitted dose curve; in most records, active means well fitted activation curve with a large enough effect; inconclusive means small, poorly fitted or top-dose-only effect; inactive means flat fitted curve, though single readings scatter.
Potency means the concentration at half of the fitted maximal effect.

The experiment is described as follows: qHTS for Inhibitors of Cell Surface uPA Generation: Confirmatory Assay for Cherry-picked Compounds. On inhibition: 0% is about no effect. Particulars: cell surface uPA activity generation, qHTS confirmation; series mostly up to 115 µM; inhibition: at the top concentration. A digest of the protocol:
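RAW 264.7 cells at 4000/well, incubated overnight, then treated with compounds. After 24 h at 37 C, viability was read by ATPlite luminescence. An increase in signal indicates blocked uPA-dependent LF entry.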
For orientation: Quantitative high-throughput screening tests each substance at several concentrations.
Consider `CC1CCCC(NC(=O)CNC(=S)N(Cc2ccccc2)Cc2cccs2)C1C` (centres undefined), for which the “inhibition” value is -2.48% (inactive). `CCC(=O)Nc1nc(-c2cc([N+](=O)[O-])cs2)cs1`: the “inhibition” value was -0.373% (inactive). Still for that read-out and setting: under `CCN(CC)S(=O)(=O)c1ccc(NC(=S)Nc2ccc(F)cc2)cc1` stands -2% (inactive); under `C=CCn1c(=O)c(C(=O)NCCc2ccc(Cl)cc2)c(O)c2cc(OC)c(OC)cc21`, -0.658% (inactive); under `CCOC(=O)CN1C(=O)N[C@@H](c2ccco2)C(C(=O)OC)=C1C`, -2.99% (inactive). The same measure, in the same setting: with `CC1CC(C)CN(CCCNC(=O)CN2C(=O)CSc3ccc(S(=O)(=O)N4CCOCC4)cc32)C1` (centres undefined) the figure was 0.198% (inactive); with `CCc1nc(SCC(N)=O)c2c(=O)n(C)c(=O)n(C)c2n1`, -0.0006% (inactive).

In the case of `CC(C)NC(=O)NC(=O)CN1C(=O)NC(Cc2c[nH]c3ccccc23)C1=O` (centres undefined), the “inhibition” value is -2.11% (inactive). Take `CN(C)C(=O)NC(NC(=S)Nc1ccccc1)C(Cl)(Cl)Cl` (centres undefined): the “inhibition” value is -2.04% (inactive).

In the case of `CCCNC(=O)C1CCC(CNS(=O)(=O)c2ccc3c(c2)CC(C)N3C(C)=O)CC1` (centres undefined), the “inhibition” value is -0.644% (inactive). Same read-out and setting: with `Cc1ccc(-c2nc(CS(=O)(=O)CC(=O)NCc3cccc(F)c3)c(C)o2)cc1` the figure was 0.286% (inactive).

On to `Cn1cccc1Cc1nnc(SCC(=O)Nc2ccc3c(c2)OCCO3)n1-c1ccc(F)cc1`, for which the “inhibition” value was -1.98% (inactive).

For `COc1cc2c(OC(C)=O)c3c(c(-c4ccc5c(c4)OCO5)c2cc1OC)C(=O)OC3`, the Potency was 2.33 µM (active). In the case of `Cc1ccc(S(=O)(=O)Nc2nc(C)cc(N/N=C/c3ccc(O)cc3)n2)cc1`, the “inhibition” value is -3.07% (inactive). On the same count and under the same terms, under `O=c1[nH]c(SCc2cccc(Cl)c2)nc2ccccc12` stands 2.3% (inactive). On to `CN(CC(=O)NCc1ccco1)CC(=O)Nc1c(Cl)cccc1Cl`, for which the “inhibition” value was 0.0178% (inactive). On the same count and under the same terms, under `CC1C2=C(CC(C)(C)CC2=O)NC2=C1C(=O)CC(C)(C)C2` stands -0.241% (inactive); under `Cc1cc(N)n(Cc2ccc(Cl)cc2)n1`, -1.76% (inactive). For `CN(C)c1cccc(C(=O)N(C)C2CCCN(Cc3ccccc3F)C2)c1` (centres undefined), the Potency was 20.7 µM (active).

As to `COc1cc(NC(=S)NCCc2ccc(S(N)(=O)=O)cc2)c(OC)cc1Cl`, the “inhibition” value was 7.47% (inactive). As to `Cc1c(NC(=O)C(C)OC(=O)CCC2CCCC2)c(=O)n(-c2ccccc2)n1C` (centres undefined), the “inhibition” value is 0.008% (inactive). The same measure, in the same setting: under `COc1ccc(NS(=O)(=O)c2cc3c(cc2C)NC(=O)CO3)c(OC)c1` stands -1.01% (inactive). On the same count and under the same terms, with `COCCN(C(=O)c1ccccc1OC)c1nnc(C)s1` the figure was -2.79% (inactive); with `COCCn1nnnc1C(C(C)C)N1CCCC(C)C1` (centres undefined), 1.8% (inactive); with `CC(=O)Nc1sc(C)c(C)c1C(=O)OCC(=O)NC(C)c1ccccc1` (centres undefined), -0.488% (inactive). On the same count and under the same terms, under `Cc1ccc(S(=O)(=O)NNC(=O)c2ccc(F)cc2)cc1` stands 0.277% (inactive). Turning to `CCc1ccc(S(=O)(=O)NCCc2cn3cccc(C)c3n2)s1`, the “inhibition” value is -2.57% (inactive). On the same count and under the same terms, under `C[C@@H](NC(=O)c1nc[nH]c1C(=O)NCc1ccc(CNC(=O)OC(C)(C)C)cc1)c1ccccc1` stands -3.16% (inactive); under `CN(CC(=O)N(C)CC(=O)Nc1c(Cl)cccc1Cl)Cc1ccccc1F`, 0.804% (inactive).

For the compound `O=C(COc1cc2oc(=O)cc(-c3ccccc3)c2cc1Cl)NC(Cc1c[nH]c2ccc(O)cc12)C(=O)O` (centres undefined), the “inhibition” value is 0.485% (inactive). Same read-out and setting: with `Cc1ccc2sc(NNC(=O)c3ccc4c(c3)OCCO4)nc2c1C` the figure was -3.56% (inactive). Still for that read-out and setting: with `O=S(=O)(/N=C(/c1ccccc1)N1CCOCC1)c1ccc(F)cc1F` the figure was -0.111% (inactive); with `CCCCCN(C(=O)CCC(=O)OCCOc1cccc(Cl)c1)c1c(N)n(CCCC)c(=O)[nH]c1=O`, -1.16% (inactive); with `O=C(Cc1ccc(Cl)cc1)c1c[nH]c(C(=O)NCCCn2ccnc2)c1`, 1.14% (inactive). For `CC(C)N1CCc2c(sc(NC(=O)CCc3ccccc3)c2C(N)=O)C1`, the “inhibition” value is 6.59% (inactive). Take `Cc1cc(=O)[nH]c2c(C)cc(S(=O)(=O)Nc3ccc(O)cc3)cc12`: the “inhibition” value is -1.83% (inactive). On to `C/C=C/C(=O)Nc1cccc(C2=NOC3(C2)C[C@@H](C(N)=O)N(C(=O)c2cc([N+](=O)[O-])cc([N+](=O)[O-])c2C)C3)c1` (some centres undefined), for which the “inhibition” value was -2.11% (inactive). As for `CCc1ccccc1N1C(=O)CC(Sc2nccc(C)n2)C1=O` (centres undefined), the “inhibition” value was 0.764% (inactive). With `COC(=O)[C@]1(Cc2ccccc2)N[C@H](CN(C)C(=O)c2ccccc2)[C@@H]2C(=O)N(Cc3ccccc3)C(=O)[C@@H]21`, the “inhibition” value was 3.58% (inactive).
